From PubChem BioAssay
The list is not random: actives were taken first. Their share in the collection is about 28%.
CYP2C9 inhib – blockers of cytochrome P450 2C9 activity – biochemical, luminescence, ADME assay, primary screen; P11712; CYP2C9 Supersomes, luciferin-H conversion; inhibition, % at 5 µM; 96,000 tested, 20% active;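 active means blocking of liver enzyme CYP2C9 beyond about 50% at 5 µM, limit read from the data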
CYP2C9 act – human CYP2C9 activators, primary screen, biochemical, luminescence | recombinant CYP2C9, luciferin-H conversion; active compounds read high; factor 1 = untreated enzyme, 0 = blocked | Cytochrome P450 2C9 (Homo sapiens), P11712 | activation factor at 5 µM | 96,000 tested, 1.4% active;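 active means activation factor of 2 or more for CYP2C9 at a 5 µM dose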;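 further: 0 = sulfaphenazole-blocked wells and 1 = vehicle-only wells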
Mac1 fbg inh – inhibitors of CD11b/CD18 adhesion to fibrinogen, primary screen, K562 cells, luminescence. AID 1497, 2009. 93,000 tested, 0.54% active. inhibition, % at 10 µM. Integrin beta-2 (Homo sapiens) + Integrin alpha-M (Homo sapiens), P05107+P11215. ATPlite luminescence; Mn2+ added to activate the integrin;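 active means primary inhibition of 50% or more at 10 µM, then 40% or more on retest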
Target sequence (P05107 whole entry, looked up, other chains not shown): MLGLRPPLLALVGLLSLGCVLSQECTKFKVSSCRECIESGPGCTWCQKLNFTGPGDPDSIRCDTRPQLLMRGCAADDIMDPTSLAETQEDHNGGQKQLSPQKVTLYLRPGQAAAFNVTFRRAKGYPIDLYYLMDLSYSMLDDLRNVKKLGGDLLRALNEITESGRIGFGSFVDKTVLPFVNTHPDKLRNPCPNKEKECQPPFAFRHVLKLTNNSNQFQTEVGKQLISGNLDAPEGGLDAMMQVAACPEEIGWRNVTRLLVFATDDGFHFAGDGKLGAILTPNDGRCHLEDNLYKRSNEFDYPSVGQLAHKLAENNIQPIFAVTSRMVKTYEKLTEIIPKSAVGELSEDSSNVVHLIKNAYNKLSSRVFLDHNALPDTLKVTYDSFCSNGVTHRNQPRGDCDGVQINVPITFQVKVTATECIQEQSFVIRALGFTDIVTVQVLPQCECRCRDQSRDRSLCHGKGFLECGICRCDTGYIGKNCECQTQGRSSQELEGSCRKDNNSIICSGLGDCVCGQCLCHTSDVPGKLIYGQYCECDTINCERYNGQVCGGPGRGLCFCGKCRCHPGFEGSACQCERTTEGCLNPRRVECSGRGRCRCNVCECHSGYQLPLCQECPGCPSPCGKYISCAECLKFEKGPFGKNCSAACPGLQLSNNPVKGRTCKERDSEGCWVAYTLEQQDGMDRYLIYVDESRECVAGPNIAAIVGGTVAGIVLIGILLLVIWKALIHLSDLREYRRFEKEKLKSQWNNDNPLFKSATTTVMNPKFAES
Mac1 fbg enh – enhancers of CD11b/CD18 adhesion to fibrinogen, primary screen, K562 cells, luminescence | Integrin beta-2 (Homo sapiens) + Integrin alpha-M (Homo sapiens), P05107+P11215 | ATPlite luminescence | activation, % at 10 µM | 93,000 tested, 0.07% active;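 active means 10 µM primary screen giving 50% or more activity, confirmed by 40% or more on retest at that dose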
CYP2C19 inh – blockers of cytochrome P450 2C19 activity – biochemical, luminescence, ADME assay, primary screen | P33261 | CYP2C19 Supersomes, luciferin-H EGE luminescence, 30 min | inhibition, % at 5 µM | 96,000 tested, 21% active;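 active means CYP2C19 inhibition above a set limit at 5 µM in the primary screen, cut at about 50% in these data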;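 further: plate controls were negative control wells for no effect and 2.5 mM tranylcypromine positive control for full effect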
CYP2C19 activ – human CYP2C19 activators, primary screen, biochemical, luminescence; Cytochrome P450 2C19 (Homo sapiens), P33261; recombinant CYP2C19, luciferin-H EGE luminescence; active compounds read high; 0 = fully inhibited enzyme, 1 = untreated enzyme; activation factor at 5 µM; 96,000 tested, under 10 active; AID 1025, 2008;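 active means activation factor of at least 2 at 5 µM in the primary screen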;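 further: 0 = wells with 2.5 mM tranylcypromine and 1 = vehicle-only wells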
An asterisk follows results filed as active; x = no result shown.

SMILES | CYP2C9 inhib | CYP2C9 act | Mac1 fbg inh | Mac1 fbg enh | CYP2C19 inh | CYP2C19 activ
Cc1noc(C)c1CSc1nnc(-c2ccccc2)n1Cc1ccco1 | 54* | 0.5 | 5 | 0 | 50* | 0.5
COC(=O)c1[nH]c2ccc(Cl)cc2c1NC(=O)CN1CCc2cc(OC)c(OC)cc2C1 | 89* | 0.1 | 12 | 1 | 87* | 0.1
O=C(CSc1nnc(C23CC4CC(CC(C4)C2)C3)o1)Nc1ccc(N2CCOCC2)c(Cl)c1 | 7 | 0.9 | 2 | -8 | -4 | 1
Nc1ccnn1Cc1cccs1 | x | x | -9 | -4 | x | x
COC(=O)c1c(NC(=O)CN2CCC3(O)CCCCC3C2c2ccc(OC)cc2OC)sc(C)c1C (stereo not drawn) | x | x | 18 | 57 | x | x
CC1=C(C(=O)NCc2ccc3c(c2)OCO3)C2(CCC(C)CC2)OC1=O (stereo not drawn) | 85* | 0.2 | -10 | 2 | 66* | 0.3
Cc1ccc(S(=O)(=O)N2CCCN(S(=O)(=O)c3ccc(C(F)(F)F)cc3)CC2)cc1 | -149 | 2.5* | -14 | -4 | 33 | 0.7
CC(=O)c1c(C)[nH]c(C(=O)Nc2cccnc2)c1C | 52* | 0.5 | 14 | 5 | 10 | 0.9
COCCCNC(=O)c1ccc(Cn2c(=O)c3ccccc3n(Cc3ccc(C)cc3)c2=O)cc1 | 54* | 0.5 | 12 | 2 | 47 | 0.5
O=C(NCc1ccc2c(c1)OCO2)c1ccc(CSCc2ccccc2Cl)o1 | x | x | 52 | 5 | x | x
O=C(N/N=C/c1ccccc1Br)c1ccc(CSc2cccc3cccnc23)cc1 | 50* | 0.5 | 8 | 10 | 45 | 0.6
CC(C)C(=O)N(Cc1cc2ccccc2[nH]c1=O)C(C)(C)C | 15 | 0.8 | 26 | -3 | 20 | 0.8
Cc1ccc(C(=O)OCC(=O)NCc2cccs2)cc1 | x | x | -1 | 4 | x | x
COc1ccc(NC(=O)CSc2nc(C)cc(C(F)(F)F)n2)cc1 | -59 | 1.6 | x | x | 65* | 0.4
COC(=O)Nc1ccc(S(=O)(=O)NCCO)cc1 | 6 | 0.9 | 1 | -4 | -5 | 1.1
Cn1c(SCc2ccccc2F)nc2cccnc21 | 25 | 0.8 | -4 | -2 | 63* | 0.4
CC(NC(=O)c1ccnc(C(C)(C)C)c1)c1ccccc1 (stereo not drawn) | 55* | 0.4 | -32 | -5 | 56* | 0.4
CC(C)Cc1nc2oc3c(N4CCN(CCO)CC4)ncnc3c2c2c1CCCC2 | 67* | 0.3 | x | x | 60* | 0.4
O=C(CCCC(=O)OCC(Cl)=C(Cl)Cl)Nc1ccccc1 | x | x | 23 | -2 | x | x
CCOC(=O)C1CCN(S(=O)(=O)C(F)(F)c2nc3ccccc3s2)CC1 | 65* | 0.4 | 28 | -2 | 95* | 0
COC(=O)CCN(C(=O)c1cc(OC)c(OC)c(OC)c1)c1ccccn1 | 20 | 0.8 | -3 | 0 | 48 | 0.5
Cn1c(SCC(=O)Nc2cc(C(C)(C)C)nn2-c2ccccc2)nc2ccccc21 | x | x | 15 | 4 | x | x
CCc1cccc(NC(=O)CS(=O)Cc2nc(-c3ccc(C)cc3)oc2C)c1 (stereo not drawn) | 88* | 0.1 | 9 | 6 | 77* | 0.2
CCCC(=O)N1CCN(c2ccc(NC(=O)c3cc4ccccc4o3)cc2Cl)CC1 | 82* | 0.2 | 73 | -6 | 81* | 0.2
Cc1cc(C(=O)N2CCC(C(F)(F)F)n3nccc32)on1 (stereo not drawn) | -13 | 1.1 | 17 | -2 | 0 | 1
SMILES | CYP2C9 inhib | CYP2C9 act | Mac1 fbg inh | Mac1 fbg enh | CYP2C19 inh | CYP2C19 activ
O=C(COC(=O)c1cccs1)NCc1ccccc1 | 23 | 0.8 | 12 | -6 | 92* | 0.1
CSCCC(NC(=O)OC(C)(C)C)C(=O)Oc1ccc2c(=O)c(-c3ccc4c(c3)OCCO4)coc2c1 (stereo not drawn) | 0 | 1 | x | x | 18 | 0.8
C=CCNCCCCOc1ccc(OCC)cc1 | 4 | 1 | -2 | -1 | 1 | 1
O=C(NCC12CC3CC(CC(C3)C1)C2)c1nn2cccnc2c1Cl | 1 | 1 | -25 | -2 | 27 | 0.7
CCOCCCNS(=O)(=O)c1ccccc1 | 1 | 1 | -16 | 2 | 60* | 0.4
O=C(COc1ccc(C(=O)c2ccccc2)cc1)NCC1CCCCC1 | x | x | 56 | -4 | x | x
CC(C)C(C(=O)NCc1ccco1)N(C(=O)CNS(=O)(=O)c1ccccc1)C1CCCC1 (stereo not drawn) | -19 | 1.2 | 5 | -1 | 7 | 0.9
COc1ccccc1C1CC(c2ccco2)=NN1c1ccccc1 (stereo not drawn) | x | x | -6 | -1 | x | x
Cc1cc(N2C(=O)C3C4c5ccccc5C(c5ccccc54)C3C2=O)no1 (stereo not drawn) | 59* | 0.4 | -11 | 1 | 80* | 0.2
N#Cc1nc(COc2ccccc2)oc1N1CCOCC1 | 0 | 1 | -21 | 8 | 24 | 0.8
CCOc1ccc2nc(NC(=O)c3ccc(OCC4CCCO4)cc3)sc2c1 (stereo not drawn) | x | x | 4 | 1 | x | x
Fc1ccccc1CNc1ccc(Cl)c(Cl)c1 | 7 | 0.9 | -1 | 5 | 13 | 0.9
Clc1ccc2[nH]c3c(N4CCC5(CC4)OCCO5)ncnc3c2c1 | 73* | 0.3 | 66 | -8 | 76* | 0.2
CCNC(=O)C1CC(=O)N(Cc2ccc3c(c2)OCO3)C(=Nc2ccc(OCC)cc2)S1 (stereo not drawn) | -13 | 1.1 | -20 | 1 | -5 | 1.1
CCC1(C(=O)c2ccc(Cl)cc2)C2c3ccccc3OC(=O)C21C(=O)Nc1ccccc1 (stereo not drawn) | x | x | -3 | 6 | x | x
CC(C)OC(=O)Cn1c(=O)oc2ccccc21 | -15 | 1.2 | -7 | -1 | 23 | 0.8
CC(=O)Nc1ccc(S(=O)(=O)NCCC(=O)OCCN2C(=O)c3ccccc3C2=O)cc1 | 93* | 0.1 | 4 | -1 | 70* | 0.3
Cc1cc(C(=O)Nc2sc3c(c2C#N)CCC3)no1 | 28 | 0.7 | 4 | 1 | -5 | 1
